# Screens as filed in PubChem BioAssay.
# Only some compounds are listed: those with a hit (about 6.6% of all), similar ones and a draw of the others.
# KB-3-1 tox – kills parental KB-3-1 adenocarcinoma cells. 400,000 tested, 1.4% active. Potency, µM (highest dose often 46.1 µM), most hits filed as cytotoxic. KB-3-1 viability, CellTiter-Glo ATP luminescence, 72 h. AID 1347075; further: nearly all actives have a fitted effect of over 60% in size
#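 Luminescent ATP read-out (CellTiter-Glo) measures survival of drug-naive KB-3-1 cells after 72 h compound exposure at 37 °C. Titration series was screened from lowest to highest concentration, with DMSO vehicle plates as background controls.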
# SW480 rerep – inducers of DNA re-replication in SW480 colon cancer cells. AID 624297. 340,000 tested, 1.8% active. SW480 DNA re-replication, Hoechst DNA content imaging, 48 h. Potency, µM (titrated, usually from 46.1 µM), usual class: activators; further: nearly all actives have a fitted effect of over 55% in size
#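 First, 250 cells per well were seeded. Next, compound or vehicle (23 nL) was pinned in, plates sat 48 hr at 37 C. Finally Hoechst was added for 40 min before fluorescence scanning.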
# KB-V1 MDR tox – kills drug-selected multidrug resistant KB-V1 cells | AID 1347076 | 400,000 tested, 3.4% active | Potency, µM (doses to about 46.1 µM), most hits filed as cytotoxic | KB-V1 MDR cells viability, CellTiter-Glo, 72 h; further: nearly all actives have a fitted effect of over 60% in size
#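 In this primary screen, KB-V1 cells overexpressing P-gp are incubated with library compounds (lowest to highest concentration) for 72 h at 37 degrees C before a luminescent ATP viability read.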
# MCF10A rereplic – DNA re-replication induction in MCF 10a cells; MCF 10A DNA re-replication, Hoechst nuclear intensity, 48 h; Potency, µM (highest dose often 46.1 µM), most hits filed as activators; 350,000 tested, 2.9% active; AID 624296; further: nearly all actives have a fitted effect of over 50% in size
# RGS4 inh – inhibitors of human regulator of G protein signaling 4; Transcreener GDP fluorescence polarization, RGS4-accelerated GTP hydrolysis; Potency, µM (highest dose often 114 µM), most hits filed as inhibitors; 390,000 tested, 0.039% active; further: nearly all actives have a fitted effect of over 75% in size
# Target sequence (P49798 whole entry, looked up): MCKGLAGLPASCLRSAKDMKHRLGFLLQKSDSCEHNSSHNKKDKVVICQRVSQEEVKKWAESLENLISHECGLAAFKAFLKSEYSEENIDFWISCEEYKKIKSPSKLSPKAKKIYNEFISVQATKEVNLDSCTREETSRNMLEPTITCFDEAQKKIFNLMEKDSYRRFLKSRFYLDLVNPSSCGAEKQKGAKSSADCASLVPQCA
#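 MLSMR compounds (23 nl, pin-transferred) preincubated 10 min at room temperature with a 500nM (2x) first reagent, then RGS4 at 900nM (2x) plus Transcreener GDP mix added; fluorescence polarization (620/688 nm) read before and after 90 min at 30 °C.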
# PTAP TSG101 blk – blocks PTAP/TSG101 interaction to inhibit HIV-1 budding; Q99816; Fluorescence polarization, FITC-PTAP peptide / Tsg101 binding; Potency, µM (top dose mostly 115 µM), hits mostly inhibitors; 340,000 tested, under 10 active; AID 493005; active means well fitted inhibition curve with a large enough effect in the main read-out, with a control signal flat, not every such curve was filed as active; inconclusive means small, poorly fitted or top-dose-only effect, or effect the other way, or a change in a side signal; inactive means no such curve, though single readings can be large or run the other way
# Target sequence (Q99816 whole entry, looked up): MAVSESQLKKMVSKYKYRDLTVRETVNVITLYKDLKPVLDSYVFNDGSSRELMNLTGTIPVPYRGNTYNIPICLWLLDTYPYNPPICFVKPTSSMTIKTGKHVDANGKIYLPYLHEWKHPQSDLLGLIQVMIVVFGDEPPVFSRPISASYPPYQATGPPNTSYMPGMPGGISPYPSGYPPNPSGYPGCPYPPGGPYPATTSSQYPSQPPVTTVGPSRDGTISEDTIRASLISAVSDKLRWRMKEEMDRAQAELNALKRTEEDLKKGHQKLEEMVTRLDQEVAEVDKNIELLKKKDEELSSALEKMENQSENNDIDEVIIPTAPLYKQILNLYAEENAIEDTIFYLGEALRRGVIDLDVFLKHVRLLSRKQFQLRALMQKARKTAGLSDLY
#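 FP read-out: FITC-PTAP peptide, 50 nM final, binding Tsg101 binding domain, 10 uM final; 20 min, r.t.; 10 mM HEPES pH 7.5, 0.15 M NaCl, 0.01% Tween 20, 3 mM EDTA, 0.1 mM TCEP.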
# Numbers stand for hits; 0 = inactive; ? = inconclusive; - = no result given; [ ] = dose if it differs, or a comment. Unless noted, the call rests on the fitted dose curve; in most records, active means well fitted curve in the direction sought with a large enough effect; inconclusive means small, poorly fitted or top-dose-only effect, or another doubt; inactive means no such curve, though single readings can be large; an effect the other way counts as inactive or inconclusive.
SMILES,KB-3-1 tox,SW480 rerep,KB-V1 MDR tox,MCF10A rereplic,RGS4 inh,PTAP TSG101 blk
COC(=O)c1cccc(Nc2ncnc3ccc(C)cc23)c1,0,0,?,?,0,0
Clc1ccc(Nc2nnc(Cc3ccncc3)c3ccccc23)cc1,-,0,-,0,-,-
Cc1ccc2nc(/C(C#N)=C/c3cccc(Br)c3)[nH]c2c1,0,-,?,-,0,-
COC(=O)c1c(C)n(-c2ccccc2)c2ccc(O)cc12,?,?,21µM,?,0,0
CCOc1cc2c(cc1O)C(=NOC)CC1C2CCC2(C)C(O)CCC12 (stereo unspecified),0.65µM,5.8µM,0.52µM,2.1µM,0,0
O=C(Cn1ccc2cc(S(=O)(=O)N3CCCCC3)ccc21)NCCc1ccccc1Cl,0,-,0,-,0,-
COc1cc(CN2CCCCCC2)cc([N+](=O)[O-])c1O,0,0,0,0,0,0
O=C(Nc1ccc(Cl)cc1)c1ccc(-n2cccn2)c([N+](=O)[O-])c1,?,0,15µM,?,0,0
CN(C)c1ccc(-c2nc3ccccn3c2Nc2ccc3c(c2)OCCO3)cc1,-,-,-,-,0,-
COc1ccccc1/C=C/C=N/NC(=O)CCn1cnc2ccccc21,0,21µM,0,?,0,0
CCOC(=O)CN(Cc1ccccc1)S(=O)(=O)c1ccc(NC(C)=O)cc1,0,0,15µM,0,0,0
COc1ccccc1C(CNc1ncnc2sc(C)c(C)c12)N(C)C (stereo unspecified),0,?,0,?,0,0
O=C1CC(=C(c2ccccc2)c2ccccc2)C(=O)N1CCCCN1CCN(c2ccccc2)CC1,20.6µM,?,?,?,0,0
CCOc1ccccc1N1CCN(C(=O)c2cc3ccccc3cc2OC)CC1,3.7µM,15µM,16µM,2.1µM,0,0
CCOC(=O)C1Nc2ccc(C(F)(F)F)cc2C2c3ccccc3CC12 (stereo unspecified),16µM,0,18µM,?,0,0
CCS(=O)(=O)Nc1ccc(C2=NN(C(=O)c3ccco3)C(c3ccco3)C2)cc1 (stereo unspecified),3.7µM,?,?,9.2µM,0,0
CCC(C)NC(=O)CSc1nc2cc3c(cc2c(=O)n1CCCCCC(=O)NCc1ccc(OC)cc1)OCO3 (stereo unspecified),-,-,-,-,0,-
CC(=O)OCC(NC(=O)C(CCCCNC(=O)OCc1ccccc1)NC(=O)OC(C)(C)C)C1OC(n2cc(C)c(=O)[nH]c2=O)C(OC(C)=O)C1OC(C)=O (stereo unspecified),-,-,-,-,0,-
COc1cc(OC)cc(-c2sc3ccc(OC)cc3c2C#CC2(N)CCCCC2)c1,?,18.4µM,?,14.6µM,0,-
CCOc1ccc(/C=C/c2ccnc3ccccc23)cc1OCC,0,-,?,-,-,-
Cc1ccc(C(=O)CCS(=O)(=O)c2ccc(Br)cc2)cc1,0,?,0,?,0,0
Cc1ccc(C)c(OCCC(=O)OCC(=O)Nc2ccc(Cl)cn2)c1,0,18.4µM,0,0,0,0
O=C1c2ccccc2C(=O)C1c1ccc(Cl)cc1,0,0,?,0,0,-
O=C(NC(=S)N1CCN(C(c2ccccc2)c2ccccc2)CC1)c1ccc(S(=O)(=O)N2CCOCC2)cc1,0,0,21µM,0,0,0
CC(=O)Oc1ccc2c(=O)c(Oc3ccccc3)coc2c1OC(C)=O,?,?,13µM,?,0,0
SMILES,KB-3-1 tox,SW480 rerep,KB-V1 MDR tox,MCF10A rereplic,RGS4 inh,PTAP TSG101 blk
COc1ccc(C(=O)NCC(c2cccnc2)N2CCc3ccccc3C2)cc1OC (stereo unspecified),0,-,0,-,0,-
CCOc1ccc(S(=O)(=O)N2Cc3ccccc3CC2C(=O)Nc2ccc(NC(C)=O)cc2)cc1 (stereo unspecified),0,-,0,-,0,-
Cc1ccc(C)c(NC(=O)CCCN2C(=O)C(c3ccccc3)Oc3cccnc32)c1 (stereo unspecified),0,-,0,-,0,-
O=C(Nc1nnc([C@H]2C[C@H](O)[C@@H](CO)O2)s1)Nc1ccccc1F,0,-,0,-,-,-
COc1ccccc1OCCn1cc(/C=C(\C#N)C(=O)NCc2ccco2)c2ccccc21,0,0,3.7µM,0,0,0
COc1nc(/C=C/N(C)C)c([N+](=O)[O-])c(OC)n1,0,0,0,6.5µM,0,0
CCn1c(SCC(=O)N/N=C/c2ccc(C)s2)nc2ccccc21,13µM,?,?,13µM,0,0
CCOC(=O)N1CCN(Cc2nc(N)nc(Nc3ccc(Oc4ccccc4)cc3)n2)CC1,0,0,13µM,?,0,0
CCCc1nc2sc3c(c2c(=O)n1NC(=O)c1ccco1)CC(C)(C)OC3,0,0,0,0,0,0
COc1ccc(-c2cnc3c(NC=O)cc(-c4cccc(NS(C)(=O)=O)c4)cn23)cc1OC,?,-,0,-,-,-
COc1ccccc1-c1nnc2sc(-c3ccc(N(C)C)cc3)nn12,0.291µM,?,0.058µM,?,0,0
COc1ccc(Cn2c(SCc3ccc(C(=O)NCc4cccs4)cc3)nc3ccncc32)cc1,0,-,0,-,0,-
Cn1nc(-c2ccccc2F)c2cc(C(=O)N3CCN(c4ccccc4F)CC3)sc21,?,-,5.2µM,-,0,-
Cc1ccc(CNC(=O)c2ccc(-c3nc(CN4CCc5ccccc54)c(C)o3)cc2)cc1,0,-,?,-,0,-
COc1ccccc1NC(=O)/C(=C/c1cccs1)NC(=O)c1ccco1,0,4.6µM,0,0,0,0
Cc1nn(CC(=O)Nc2ccc(C(C)C)cc2)c(=O)c2c(C)n(-c3ccc(Cl)cc3)nc12,-,-,-,-,0,-
CC1(C)Cc2ccccc2C(N/N=C/c2ccc(Cl)cc2)=N1,?,0,15µM,?,0,0
CS(=O)(=O)N(CC(=O)N1CCCCCC1)c1cccc(Br)c1,0,0,21µM,0,0,0
COc1cccc(C(=O)NCC(c2ccc(N(C)C)cc2)N2CCOCC2)c1OC (stereo unspecified),0,-,0,-,0,-
COc1cc(C(=O)NC2CCN(C)CC2)ccc1Nc1ncc2c(n1)N(CCc1ccccc1)CCC(=O)N2C,?,0.21µM,0,9.2µM,0,0
COc1ccc(S(=O)(=O)N(C)C)cc1NC(=O)Cc1c[nH]c2ccccc12,0,3.7µM,0,0,0,0
COc1ccc(CN2CCN(C(=O)c3cccc4ccccc34)CC2)cc1OC,0,6.5µM,0,0.65µM,0,0
CCCN(Cc1cc2cccc(C)c2[nH]c1=O)C(=O)c1cccc(Cl)c1,0,-,0,-,0,-
